We go through 43 sequences from article PMC10726135, “HNF4α isoforms regulate the circadian balance between carbohydrate and lipid metabolism in the liver”.

In all, about 18,000 sequences were measured (“log2 normalized intensity”: median about 0.39, highest 2% from about 6.6 on). The full list was thinned out, with the highest values kept by preference.

The target of this test is T1, HNF4alpha2 (COS-7 nuclear extract) (Homo sapiens, UniProt P41235 1-474).
T1 sequence: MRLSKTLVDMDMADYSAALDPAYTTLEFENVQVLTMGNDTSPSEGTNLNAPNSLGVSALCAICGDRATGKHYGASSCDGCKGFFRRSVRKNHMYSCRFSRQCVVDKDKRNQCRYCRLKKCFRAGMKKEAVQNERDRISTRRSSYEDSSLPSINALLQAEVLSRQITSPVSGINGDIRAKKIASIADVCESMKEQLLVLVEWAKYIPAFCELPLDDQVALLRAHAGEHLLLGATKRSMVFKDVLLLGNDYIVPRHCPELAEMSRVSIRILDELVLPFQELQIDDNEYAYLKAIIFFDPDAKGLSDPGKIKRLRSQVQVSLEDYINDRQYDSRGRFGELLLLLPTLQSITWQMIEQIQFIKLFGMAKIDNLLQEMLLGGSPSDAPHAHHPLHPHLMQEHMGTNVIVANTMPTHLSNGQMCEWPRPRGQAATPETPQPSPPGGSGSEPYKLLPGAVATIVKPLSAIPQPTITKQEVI
In words: protein-binding microarray; COS-7 nuclear extract on double-stranded Agilent 4x180k PBM; binding buffer, salt, pH and temperature not given in the material; high values mean tight binding. As to conditions: chain copies: 2; label: 3' end of strand 1 on the slide; dsDNA, one strand shown. In short, it runs like this:
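Nuclear extracts of COS-7 cells transiently transfected with a human HNF4α isoform were applied to a custom Agilent SurePrint G3 4x180k array bearing ~44,000 double-stranded ~60-nt test sequences, each in quadruplicate. The bound protein was imaged on an Agilent G2565CA scanner at 2-µm resolution. Binding signal is the normalized, background-corrected gProcessedSignal from Agilent software.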
As for “TCACAATTAAGCCAAACTTGGGTTTATGGCGCCTAGGGAGATTAGAGTATCGGTCGA”, the binding signal was 0.583 log2 normalized intensity.
Take “GAGAGTTTTCCTTGGCTGTGCTGCCCTTTGGCCTAGGGAGATTAGAGTATCGGTCGA”: the binding signal stood at 3.6 log2 normalized intensity.
As for “AAGAGCCAAAATGTGTTAGGCAAGCAAACTGCCTAGGGAGATTAGAGTATCGGTCGA”, the binding signal amounted to -0.953 log2 normalized intensity.
With “ATCTTTGACCTGGAGCATGACCCTTTGCAGGCCTAGGGAGATTAGAGTATCGGTCGA” the figure was 2.68 log2 normalized intensity; with “GAGATGAGGCTCAGACCTGACCTTTGGATTGCCTAGGGAGATTAGAGTATCGGTCGA”, 7.99 log2 normalized intensity; with “CTCCAGGGCACTGCCCTTTGGAACCTGCCCGCCTAGGGAGATTAGAGTATCGGTCGA”, 5.54 log2 normalized intensity.
The result for “TTCTCCAGGAAGTTCAGGCCTCGGCTTCATGCCTAGGGAGATTAGAGTATCGGTCGA” reads -0.98 log2 normalized intensity; that for “AAACTTTAGTAGTCCAAAGCTCAGATTGCCGCCTAGGGAGATTAGAGTATCGGTCGA”, 0.566 log2 normalized intensity; that for “GCTAGTAAGGAGCTGAGTCATAGTGGACTTGCCTAGGGAGATTAGAGTATCGGTCGA”, 3.44 log2 normalized intensity.
With “TCTGACCAGGCTGATTTAGCTATTTGACCTGCCTAGGGAGATTAGAGTATCGGTCGA” the figure was 4.02 log2 normalized intensity; with “TTGACCTTTATACCTGTACGTTACTCTGTAGCCTAGGGAGATTAGAGTATCGGTCGA”, 3.65 log2 normalized intensity; with “ATACAGAATCAATGCCTGATTCCAAAGTCCGCCTAGGGAGATTAGAGTATCGGTCGA”, 5.95 log2 normalized intensity.
As to “AAGGCTGCAAGCAAACCTGCCCTTTGCTCCGCCTAGGGAGATTAGAGTATCGGTCGA”, the binding signal came to 5.57 log2 normalized intensity.
With “GGGCTGGAACACAAAGAAAGCCAAAGTTCAGCCTAGGGAGATTAGAGTATCGGTCGA” the figure was 2.41 log2 normalized intensity; with “AGAGCCTAGTTCATTGCAATTACTCAATAAGCCTAGGGAGATTAGAGTATCGGTCGA”, -0.91 log2 normalized intensity; with “AAAGTCCATATTCTTTGTTTGGATGCCAAAGCCTAGGGAGATTAGAGTATCGGTCGA”, 1.58 log2 normalized intensity.
With “AGGCCCCAGCCACGCCCTCTAACCCAGGTTGCCTAGGGAGATTAGAGTATCGGTCGA” the figure was 3.08 log2 normalized intensity.
In the case of “GCATGGAATGACTTTGGGGAAATGACCTTTGCCTAGGGAGATTAGAGTATCGGTCGA”, the binding signal amounted to 7.23 log2 normalized intensity.
Take “ATCTCAGCTCACTGTAACCTTTGCCCCCCTGCCTAGGGAGATTAGAGTATCGGTCGA”: the binding signal was 8.75 log2 normalized intensity.
As to “TTGAAGCAGAGTGTCCCATATCACATTTTAGCCTAGGGAGATTAGAGTATCGGTCGA”, the binding signal is 0.955 log2 normalized intensity.
With “GTGCTCTGGGTCTGTCCTTTGTGTTTATGGGCCTAGGGAGATTAGAGTATCGGTCGA”, the binding signal came to 2.66 log2 normalized intensity.
The result for “ACAGCACTGACCTTTGAGAGTCAACACTGAGCCTAGGGAGATTAGAGTATCGGTCGA” reads 2.58 log2 normalized intensity; that for “AACTACAGTTGACCTTTGAACACCACAAGTGCCTAGGGAGATTAGAGTATCGGTCGA”, 7.56 log2 normalized intensity.
As to “TGATAGCCATCTGGTGGACTTTGCTCTGCTGCCTAGGGAGATTAGAGTATCGGTCGA”, the binding signal stood at 7.44 log2 normalized intensity.
The result for “AAGCATTTGGAGATTGCCACCTTGGTGAGAGCCTAGGGAGATTAGAGTATCGGTCGA” reads 0.715 log2 normalized intensity.
On to “GCCCCCGCAGACCCAGTCTTAGGGACTAAGGCCTAGGGAGATTAGAGTATCGGTCGA”, for which the binding signal came to 3.86 log2 normalized intensity.
With “TGTCACACACAGACTTGGGTTCAAAGAGCAGCCTAGGGAGATTAGAGTATCGGTCGA” the figure was 3.94 log2 normalized intensity; with “CAACTCCAAAGTCCAAAGTCCAGTCTTATCGCCTAGGGAGATTAGAGTATCGGTCGA”, 8.27 log2 normalized intensity; with “AGATCAGATGGGGTGAACTTTGGACCACATGCCTAGGGAGATTAGAGTATCGGTCGA”, 7.41 log2 normalized intensity.
Take “GCCCTTTGCCCTTTGCCCAACCCTCTCCCAGCCTAGGGAGATTAGAGTATCGGTCGA”: the binding signal came out at 5.55 log2 normalized intensity.
Turning to “GAGCTCAGTCACAGCAGTGGACTTTGACCTGCCTAGGGAGATTAGAGTATCGGTCGA”, the binding signal stood at 11.2 log2 normalized intensity.
The result for “TGATAGCCTTTTACCTTGGCAGCCACTGAGGCCTAGGGAGATTAGAGTATCGGTCGA” reads -0.876 log2 normalized intensity; that for “AGGTTAAGACTTTGAATCAGTAAATATTTGGCCTAGGGAGATTAGAGTATCGGTCGA”, 0.901 log2 normalized intensity.
With “TGGGTATGTCTGTAGGTAAGCACAAAGTACGCCTAGGGAGATTAGAGTATCGGTCGA” the figure was 1.92 log2 normalized intensity; with “GGCTTGATCCCTGAACTTTGCTCCCACCCTGCCTAGGGAGATTAGAGTATCGGTCGA”, 5.57 log2 normalized intensity.
The result for “ACTCCTTTGCTTATCTGATAAGTCCATACCGCCTAGGGAGATTAGAGTATCGGTCGA” reads 1.53 log2 normalized intensity; that for “CTCCTGTTTGTATTCCTTGTCCTTGACCCTGCCTAGGGAGATTAGAGTATCGGTCGA”, 4.35 log2 normalized intensity.
With “GCTGTCTACTCTGGGGGTCAGCAATGGTAAGCCTAGGGAGATTAGAGTATCGGTCGA”, the binding signal was 1.8 log2 normalized intensity.
With “CCTTTCATGTACTGTTCAGTTCCTATTTCAGCCTAGGGAGATTAGAGTATCGGTCGA”, the binding signal amounted to 1.72 log2 normalized intensity.
In the case of “CTTTTCTGCTTTTGGAATTTGACCTCATTTGCCTAGGGAGATTAGAGTATCGGTCGA”, the binding signal came out at 6.91 log2 normalized intensity.
With “CTGGATGACCTTTGTCCTGGCACAACTGGAGCCTAGGGAGATTAGAGTATCGGTCGA” the figure was 5.84 log2 normalized intensity.
As to “CTTTGCCCTCCCTAAATCCAGAGGTATTTGGCCTAGGGAGATTAGAGTATCGGTCGA”, the binding signal stood at 1.88 log2 normalized intensity.
Regarding “GCAGAGGCTGCAGAGGTTTCGCAAGGACGTGCCTAGGGAGATTAGAGTATCGGTCGA”, the binding signal was determined as -0.792 log2 normalized intensity.
